Test results reported in PubChem BioAssay AID2685 (National Center for Advancing Translational Sciences (NCATS), 2010).
The whole screen tested about 320,000 compounds, of which about 2,100 (0.66%) were called active. About 53% were inconclusive and are not listed. The sample holds actives, similar compounds and a random draw of the others, so the mix is not that of the screen. Calls follow the shape of the dose curve; as a rule, active = well fitted inhibition curve with a large enough effect in the signal ratio, with a control signal flat (not every such curve was filed as active); inconclusive = small, poorly fitted or top-dose-only effect, or effect the other way, or a change in a side signal; inactive = flat fitted curve, though single readings scatter; the % refers to the signal ratio.

Experiment: qHTS Assay for Lipid Storage Modulators in Drosophila S3 Cells;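 as to cell number change: cells counted by Cell Tracker Red CMTPX staining in the red channel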; as to lipid storage change, negative = inhibition: % is scaled to controls: 0 for no effect and ±100 for the full control effect
Settings: BODIPY lipid droplet fluorescence, 18-24 h, cells fed with added oleic acid; cell number change: measured here: cell count max response; series mostly up to 46.1 µM; lipid storage change, negative = inhibition: at the top concentration
Outline: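 Drosophila S3 cells loaded with oleic acid (400 uM, as added) and compounds at several concentrations; lipid droplets imaged by 488-nm laser-scanning cytometry, 500–530 nm intensity and object ratio to cell channel. Percent activity normalized to 20 uM Triacsin C.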
Potency is read from the fitted curve at half-maximal effect.

Structure (SMILES)	lipid storage change, negative = inhibition	cell number change [%]	outcome	Potency
Cc1nc(C)c(C(=O)NCCC(c2ccccc2)c2ccccc2)o1	-5.08% (inactive)	-16.5	–	–
CCN(CC)CCn1c(=N)n(CC(O)c2ccco2)c2ccccc21 (centres undefined)	-0.632% (inactive)	6.57	–	–
Cc1cc(=O)n2nc(N3CCC(C(=O)N4CCN(c5ccccc5)CC4)CC3)sc2n1	-24.2% (inactive)	–	–	–
Cc1ccccc1C(=O)Nc1ccnn1C1CCN(Cc2c(C)n(C)c3ccccc23)CC1	-18.4% (inactive)	1.16	–	–
CC(C)(CO)NC12CC3CC(CC(C3)C1)C2	–	-20.6	–	0.058 µM (active)
CCNc1nc(NCC)n2c(SCC(=O)Nc3ccccc3)nnc2n1	-3.31% (inactive)	9.23	–	–
CCOC(=O)c1c(NC(=O)Cn2cnc([N+](=O)[O-])n2)sc2c1CCC(C)C2 (centres undefined)	6.52% (inactive)	2.74	–	–
Cn1cnnc1SCCNS(=O)(=O)c1cccc([N+](=O)[O-])c1	20.2% (inactive)	3.23	–	–
CCOC(=O)N1CCC(NC(=O)c2ccc(CO)c(C(=O)NC3CCN(C(=O)OCC)CC3)c2)CC1	–	–	inactive	–
Cc1csc(NC(=O)c2cnc3ccccc3n2)n1	–	–	–	1.64 µM (active)
COc1ccc(NC(=O)N2CCCC(CNS(=O)(=O)c3cccs3)C2)c(C)c1 (centres undefined)	12.7% (inactive)	-5.03	–	–
CN(CC1CCCO1)S(=O)(=O)c1ccc(C(=O)Nc2ccc3c(c2)OCO3)cc1 (centres undefined)	11.3% (inactive)	16.6	–	–
Cc1ccc(NC(=O)C2CCN(S(C)(=O)=O)CC2)cc1C	–	–	–	6.51 µM (active)
CCOc1ccc(NC(=O)CN2C(=O)CSC(C)C2=O)cc1 (centres undefined)	18.6% (inactive)	8.89	–	–
CC1(C)C2CCC(C2)C1(C)NC(=O)CNC1CCCCC1 (centres undefined)	–	–	inactive	–
Cc1ccc(C(=O)NNC(=O)c2ccncc2)cc1C	11.9% (inactive)	12.2	–	–
Cc1nc(SCC(=O)NC(=O)NCCC(C)C)c2c(-c3cccs3)csc2n1	3.29% (inactive)	8.46	–	–
O=[N+]([O-])/C=C/c1cn(Cc2ccc(F)cc2)c2ccccc12	–	-17.9	–	20.6 µM (active)
Cc1nc2c(C(=O)NCc3cccs3)cnn2c(C)c1Cc1ccccc1	7.94% (inactive)	-10.7	–	–
CSc1nnc(C)c(=O)n1COC(=O)COc1ccc(Cl)cc1	8.1% (inactive)	11.4	–	–
COC(=O)c1c(C)[nH]c(C(=O)/C=C/c2ccc(C)cc2)c1C	-0.587% (inactive)	11.4	–	–
O=C(Cn1cnc([N+](=O)[O-])n1)NCCO	-0.893% (inactive)	0.588	–	–
COc1ccc(OCC(=O)N2CC3(C)CC2CC(C)(C)C3)cc1 (centres undefined)	–	–	inactive	–
Cc1ccc(-n2nnnc2SCC(=O)NC2CCCc3ccccc32)c(C)c1 (centres undefined)	–	–	inactive	–
O=C(Nc1c2c(nn1-c1ccccc1)CS(=O)(=O)C2)c1ccc2c(c1)OCO2	17.4% (inactive)	-19	–	–
O=C(c1ccc(Cl)c(F)c1F)N1CCCC1	–	–	inactive	–

Structure (SMILES)	lipid storage change, negative = inhibition	cell number change [%]	outcome	Potency
CN(C)CCC1CCN(c2cc(C#N)c(C#N)cc2[N+](=O)[O-])CC1	16.4% (inactive)	-1.99	–	–
Cc1ccc(Nc2nc(N)nc(CN3CCN(C)CC3)n2)cc1C	–	7.98	inactive	–
Cc1cc(=O)oc(C)c1C(=O)Nc1ccc(Cl)cn1	-4.54% (inactive)	1.04	–	–
O=C(CCl)Nc1ccc(N=Nc2ccccc2)cc1	–	-14.8	–	5.8 µM (active)
CCNC(=O)NC(=O)C(C)OC(=O)CCCc1nc2ccccc2s1 (centres undefined)	–	2.05	inactive	–
O=C(COc1ccc(Cl)cc1)Nc1ccc(N2CCN(C(=O)c3ccco3)CC2)cc1	-3.43% (inactive)	-2.54	–	–
O=C(CC(=O)NN=C1CCCC1)NCCc1ccccc1	-9.12% (inactive)	12	–	–
COc1ccc(N(CC(=O)N2CCN(Cc3ccc4c(c3)OCO4)CC2)S(C)(=O)=O)cc1OC	0.719% (inactive)	14.4	–	–
Cn1ncc(N=Cc2ccccc2[N+](=O)[O-])c1C(N)=O	12.9% (inactive)	-4.8	–	–
Cc1nc2ccccc2n1CSc1ccccc1	5.97% (inactive)	7.45	–	–
O=C(Nc1c2c(nn1-c1ccccc1)CS(=O)C2)c1ccc2c(c1)OCO2 (centres undefined)	-19.3% (inactive)	12.2	–	–
Cc1ccccc1CSCCNC(=O)CSCc1ccc([N+](=O)[O-])cc1	13% (inactive)	-11.7	–	–
O=c1oc2ccc(F)cc2c2c1C1O[C@](c3ccsc3)(Cc3c1ccc1ccccc31)O2	17.6% [at 9.22 µM] (inactive)	2.65	–	–
Cn1c(Cn2c(=O)sc3ccccc32)nnc1SCC(N)=O	2.33% (inactive)	4.82	–	–
Cc1cccc(-n2ncc3c(NCc4cccnc4)ncnc32)c1	–	-21	inactive	–
O=C1Cc2ccccc2N1c1ccccc1	8.9% (inactive)	11.5	–	–
COc1cc(S(=O)(=O)NCc2ccncc2)c(OC)cc1Cl	15.4% (inactive)	12.7	–	–
CCCCCCCCNC(=O)c1cccnc1SCC(=O)Nc1ccc(OC)cc1OC	–	-25.3	–	20.6 µM (active)
N#Cc1nc(-c2cccc3ccccc23)oc1NCC#CCOC(=O)c1cccs1	–	-10.2	–	14.6 µM (active)
COc1ccc(CC(=O)Nc2nc(-c3ccc(F)c(F)c3)cs2)cc1OC	–	21	–	6.51 µM (active)
CCc1nc2scc(-c3cccs3)c2c(=O)o1	6.47% (inactive)	9.87	–	–
CC(=O)Nc1ccc(Nc2nnc(-c3ccc(O)cc3)c3ccccc23)cc1	7.47% (inactive)	9.07	–	–
COc1ccccc1NC(=S)NC1CCCCC1	-1.18% (inactive)	22.1	–	–
CCN(CC)S(=O)(=O)c1ccc(C(=O)/C=C/c2ccc(-c3ccc([N+](=O)[O-])cc3)o2)cc1	-2.16% (inactive)	6.91	–	–
Cc1csc(NC(=O)CSc2nc(C(C)C)nc3ccccc23)n1	–	6.52	–	7.31 µM (active)
